About 83,000 compounds went through this panel and 20% of them were active in at least one assay; those are over-represented in the sample as a whole.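 Activity criterion: percent growth below 10, measured after cells in 96-well plates were exposed to a single compound concentration for 48 hours.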 Values without a mark were called inactive. Active and inactive are the calls of the source.
Assays:
Assay in all cases: NCI-60 one-dose screen, 48 h (100 = growth as untreated, 0 = no growth, -100 = all killed)
Conditions in all cases: 10 µM unless noted
SR leukemia = tested on: SR leukemia
RPMI-8226 leukemia = tested on: RPMI-8226 leukemia
OVCAR-8 ovarian = tested on: OVCAR-8 ovarian
OVCAR-5 ovarian = tested on: OVCAR-5 ovarian
OVCAR-4 ovarian = tested on: OVCAR-4 ovarian
SK-OV-3 ovarian = tested on: SK-OV-3 ovarian
IGROV1 ovarian = tested on: IGROV1 ovarian
NCI/ADR-RES ovarian = tested on: NCI/ADR-RES ovarian
MDA-MB-435 melanoma = tested on: MDA-MB-435 melanoma
SW-620 colon = tested on: SW-620 colon
MCF7 breast = tested on: MCF7 breast
HCT-116 colon = tested on: HCT-116 colon
HCC-2998 colon = tested on: HCC-2998 colon
KM12 colon = tested on: KM12 colon
OVCAR-3 ovarian = tested on: OVCAR-3 ovarian
HS 578T breast = tested on: HS 578T breast
T-47D breast = tested on: T-47D breast
BT-549 breast = tested on: BT-549 breast

Compound	growth (SR leukemia)	growth (RPMI-8226 leukemia)	growth (OVCAR-8 ovarian)	growth (OVCAR-5 ovarian)	growth (OVCAR-4 ovarian)	growth (SK-OV-3 ovarian)	growth (IGROV1 ovarian) [%]	growth (NCI/ADR-RES ovarian)	growth (MDA-MB-435 melanoma)	growth (SW-620 colon)	growth (MCF7 breast)	growth (HCT-116 colon)	growth (HCC-2998 colon)	growth (KM12 colon)	growth (OVCAR-3 ovarian)	growth (HS 578T breast)	growth (T-47D breast) [%]	growth (BT-549 breast)
CC(O)CN(CCO)CCN(CCO)CC(C)O (configuration not stated)	89.2%	102%	106%	99.7%	109%	114%	115	112%	106%	105%	94.5%	104%	109%	108%	–	–	–	–
CCC(C)C1NC(=O)C(CCCCN)NC(=O)C(CCCCN)NC(=O)C(CC(C)C)NC(=O)C(CCCCN)NC(=O)C(C(C)CC)NC(=O)C(C(C)C)NC(=O)C(C(C)CC)NC(=O)C(CCCCN)NC(=O)C(CCCCN)NC(=O)C(C)NC(=O)C(CCCCN)NC(=O)C(CC(C)C)NC1=O (configuration not stated)	2.93% (active)	-17.4% (active)	12.4%	67.3%	23.2%	26.1%	–	58.7%	26.5%	39.1%	22.5%	10.7%	23.2%	6.18% (active)	10.6%	53%	–	–
NCCCOc1cc2ccccc2cc1C(=O)Nc1ccc(Cl)cc1OC(=O)c1cc2ccccc2cc1OCCCN	-47.5% (active)	-46.6% (active)	-77% (active)	-92.7% (active)	-74.4% (active)	-90.8% (active)	–	-61.5% (active)	-76.9% (active)	-94.9% (active)	-78.9% (active)	-92.6% (active)	–	-96.5% (active)	-99.1% (active)	-46.8% (active)	–	–
COc1ccc(-c2nc(SCC(C)C)nc(Nc3ccccc3)c2C#N)cc1	48.9%	87.6%	74.4%	103%	-12.2% (active)	97.6%	–	85.9%	92.8%	67.8%	75.7%	38.5%	99.3%	–	46.2%	72.7%	51.3	101%
COc1ccc(Nc2c3ccccc3nc3ccccc23)cc1	1.46% (active)	28.1%	14.7%	–	41.5%	36.1%	22.1	28.1%	31.3%	24.2%	11.5%	13%	46%	37.6%	28.3%	59.5%	30.6	42.2%
O=C(N/N=C\c1ccc(Cl)cc1)C(=O)N/N=C\c1ccc(Cl)cc1	90.7%	95.7%	102%	105%	–	92.4%	–	104%	108%	113%	96.5%	106%	110%	106%	123%	–	99.2	95.4%
O=C1c2ccccc2CCc2ccccc21	104%	108%	99.3%	93.7%	104%	–	93	101%	100%	99.3%	94.9%	98.2%	97.5%	102%	–	–	–	99%
O=C(N/N=C/c1cc(Cl)ccc1O)C(=O)N/N=C/c1cc(Cl)ccc1O	51.3%	71.9%	60.8%	72.5%	–	64.1%	50.3	44.2%	67.8%	61.3%	61.3%	60.2%	59.5%	59.1%	15.5%	–	73.5	86.9%
Cc1ccc(S(=O)(=O)NC(CCC(=O)Nc2ccccc2)C(=O)Nc2ccccc2)cc1 (configuration not stated)	4.65% (active)	-17.1% (active)	-10.9% (active)	-8.85% (active)	-4.83% (active)	–	–	-24.7% (active)	-1.32% (active)	11.1%	-8.66% (active)	-49.5% (active)	0.86% (active)	0.4% (active)	-42% (active)	–	–	-14.9% (active)
CCS(=O)(=O)OCCO[C@H]1Cc2cc3ccc(=O)oc3cc2OC1(C)C	111%	113%	101%	107%	106%	–	109	107%	–	97%	95.1%	106%	109%	104%	108%	98%	–	100%
COC(c1ccccc1)C(Br)C(=O)c1ccccc1 (configuration not stated)	79.7%	90.6%	92.1%	108%	93.1%	–	96.6	104%	96.3%	125%	98.5%	–	–	114%	115%	111%	–	92.4%
COc1cccc(-c2cc(-c3cc4ccccc4oc3=O)nc(N)n2)c1	92.3%	108%	111%	98.2%	–	–	70	105%	119%	103%	70%	95.1%	–	95.4%	95%	80.8%	–	–
CC1Cc2cc(F)ccc2-n2cccc21 (configuration not stated)	114%	111%	99.5%	95%	–	101%	92	107%	96.9%	96.1%	107%	114%	106%	110%	109%	–	102	111%
COc1cc(NC(C)CCCN)c2nccc(C)c2c1OC (configuration not stated)	69.4%	65.7%	98.2%	–	29%	96.1%	92.8	98.2%	106%	83.5%	10.2%	93.1%	96.7%	101%	44.4%	87.3%	66.7	98.2%
COc1cc(Cn2ccc3c2-c2oncc2CC3)cc(OC)c1	24.1%	35.2%	49%	–	61.7%	24.6%	26.2	-13.9% (active)	-37% (active)	18%	6.18% (active)	14.7%	61.6%	24.5%	4.85% (active)	32.4%	32.2	32.9%
Cc1ccc([C@@H]2C[C@H](O)Cc3ccccc3N2)s1	96.4%	102%	99.1%	97.7%	–	98.6%	100	104%	103%	101%	107%	116%	101%	109%	111%	–	99.1	110%
COC(=O)Nc1nc2ccc(C(=O)c3ccccc3N(C)C3COC3)cc2[nH]1	35.6%	-8.33% (active)	34.7%	57%	75.8%	–	58.6	53.3%	-42.1% (active)	14.9%	19%	30.4%	67.2%	17%	14.6%	22.5%	–	60.4%
CCN(CC)c1ccc2nc3ccc(N=Nc4ccc(O)cc4)cc3[n+](-c3ccccc3)c2c1	49%	30.6%	56.8%	113%	–	89.7%	–	101%	48.6%	–	-13.8% (active)	8.46% (active)	62.8%	34.8%	-15.4% (active)	–	32.7	–
